In the library only some 9.8% were active in any assay of this set; here they are far more common.
HTT cytoprotect: Huntington cell model cytoprotection by ATP luminescence; PC12 HTT-Q103 induced, cytoprotection, ATP luminescence, 40 h; Potency, µM (doses to about 56.4 µM), without a hit: cytoprotection (ATP increase), most hits filed as activators; 230,000 compounds, 0.14% hits; note: potency is the fitted concentration of half-maximal effect; % of control where 0% means no effect; nearly all actives have a fitted effect of over 45% in size
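Compounds added alongside 100 nM tebufenozide, which induces toxic Q103 huntingtin exon 1-GFP in stable PC12 cells; surviving cells quantified by luminescent ATP measurement. Medium: phenol red-free DMEM, 5% equine and 5% calf serum.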
HttQ103 aggreg: inhibitors of mutant huntingtin aggregate formation in PC12 cells; 220,000 compounds, 1.1% hits; PC12 HttQ103-GFP aggregates, Acumen cytometry, 40 h; Potency, µM (highest dose often 46.1 µM), without a hit: top-dose activity change, negative = inhibition, most hits filed as inhibitors; note: potency is the fitted concentration of half-maximal effect; % is set by controls: 0 for no effect and ±100 for the full control effect; nearly all actives have a fitted effect of over 60% in size
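PC12 cells with ecdysone-inducible HTT exon1 Q103-GFP, induced by 100 nM tebufenozide, given compounds in a concentration series. GFP aggregates (1–25 um, 6 SD above background) counted in lysates by laser-scanning cytometry, 488 nm excitation.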
HPGD block: inhibitors of human 15-hydroxyprostaglandin dehydrogenase (HPGD); purified HPGD, NADH fluorescence kinetic, PGE2 substrate; Potency, µM, for the others: at the top dose activity change, negative = inhibition, hits mostly inhibitors; 150,000 compounds, 4.3% hits; AID 894; active = well fitted inhibition curve with a large enough effect, not every such curve was filed as active; inconclusive = small, poorly fitted or top-dose-only effect, or another doubt; inactive = no such curve, though single readings can be large or run the other way; note: potency is the fitted concentration of half-maximal effect; % is set by controls: 0 for no effect and ±100 for the full control effect
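NADH formation kinetics: reaction with 30 uM PGE2 and 1 mM NAD+ (final), 20 nM enzyme, Tris-HCl pH 8 with Tween 20, after 15 min compound preincubation at room temperature. Fluorescence change, last versus first of five reads.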
ALDH1A1 block: blocks purified human ALDH1A1 activity. Purified ALDH1A1, NADH fluorescence, propionaldehyde substrate. Potency, µM (series often up to 75.3 µM), without a hit: at the top dose activity, negative = inhibition, actives largely listed as inhibitors. 220,000 compounds, 7.3% hits. AID 1030. P00352; active = well fitted inhibition curve with a large enough effect, not every such curve was filed as active; inconclusive = small, poorly fitted or top-dose-only effect, or another doubt; inactive = no such curve, though single readings can be large or run the other way;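 note: potency is the fitted concentration of half-maximal effect; plate controls were no enzyme wells and a reference inhibitor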
CBFb RUNX1 block: inhibitors of human CBF-beta and RUNX1 interaction; AlphaScreen CBFb-His/RUNX1-biotin binding, biochemical; Potency, µM (doses to about 59.8 µM), for the others: at the top dose activity, negative = inhibition, usual class: inhibitors; 230,000 tested, under 10 active; AID 1477; note: % of control where 0% means no effect
Target sequence (Q01196 whole entry, looked up): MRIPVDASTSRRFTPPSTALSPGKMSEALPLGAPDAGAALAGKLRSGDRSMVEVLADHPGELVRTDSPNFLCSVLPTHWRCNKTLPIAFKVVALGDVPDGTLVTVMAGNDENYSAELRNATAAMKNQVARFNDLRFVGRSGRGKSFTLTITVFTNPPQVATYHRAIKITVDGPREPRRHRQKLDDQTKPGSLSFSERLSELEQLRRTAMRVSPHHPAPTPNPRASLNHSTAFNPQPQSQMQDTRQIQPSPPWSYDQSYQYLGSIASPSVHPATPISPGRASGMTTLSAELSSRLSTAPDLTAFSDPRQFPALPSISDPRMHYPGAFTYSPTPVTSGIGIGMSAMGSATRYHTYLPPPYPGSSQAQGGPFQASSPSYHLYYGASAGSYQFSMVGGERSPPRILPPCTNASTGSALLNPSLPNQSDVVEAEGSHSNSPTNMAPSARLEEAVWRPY
Target sequence (Q13951 whole entry, looked up): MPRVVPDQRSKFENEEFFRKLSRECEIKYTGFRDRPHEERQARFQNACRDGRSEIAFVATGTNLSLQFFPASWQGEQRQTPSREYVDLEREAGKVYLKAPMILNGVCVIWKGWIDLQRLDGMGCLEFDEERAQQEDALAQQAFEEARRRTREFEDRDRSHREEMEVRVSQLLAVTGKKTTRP
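AlphaScreen binding: CBFb-His and RUNX1-biotin (30 nM each) preincubated 20 min, compound added for 15 min, then nickel and streptavidin beads for 90 min, all at room temperature. Disruption of the interaction by any mechanism counts as activity.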
KDM4E inh: inhibitors of human JMJD2E histone demethylase; Potency, µM (top dose mostly 57.1 µM), inactives show top-dose activity change, negative = inhibition, actives largely listed as inhibitors; JMJD2E catalytic domain, FDH-coupled NADH fluorescence (FDH is formaldehyde dehydrogenase); 230,000 compounds, 1.6% hits; B2RXH2; active = well fitted inhibition curve with a large enough effect, not every such curve was filed as active; inconclusive = small, poorly fitted or top-dose-only effect, or another doubt; inactive = no such curve, though single readings can be large or run the other way;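 note: potency is the fitted concentration of half-maximal effect; 0% = wells with enzyme and -100% = buffer wells without enzyme; nearly all actives have a fitted effect of over 50% in size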
* marks the source's active call; other numbers are inactive results; [ ] = remark or other dose. Unless noted, calls come from the whole dose curve; as a rule, active = well fitted curve in the direction sought with a large enough effect; inconclusive = small, poorly fitted or top-dose-only effect, or another doubt; inactive = no such curve, though single readings can be large; an effect the other way counts as inactive or inconclusive.

Results for CCN(C(=O)COC(=O)/C=C/c1c(C)nn(-c2ccccc2)c1C)C1CCS(=O)(=O)C1 (centres undefined) ?
HTT cytoprotect: -2.9%[10 µM]; HttQ103 aggreg: 9.3%[9.22 µM]; CBFb RUNX1 block: 3.2%; KDM4E inh: 7.2%

Results for CC(=O)C1=C(C)NC(SCC(=O)c2ccc(F)cc2)=C(C#N)C1c1ccco1 (centres undefined) ?
HTT cytoprotect: -20.3%; HttQ103 aggreg: -7.2%; HPGD block: 25.1µM*; ALDH1A1 block: 12.6µM*; CBFb RUNX1 block: -15.0%; KDM4E inh: -24.2%

Results for COc1ccc(C2C(C#N)=C(C)NC3=C2C(=O)c2ccccc23)cc1 (centres undefined) ?
HTT cytoprotect: 6.0%; HttQ103 aggreg: -36.5%; HPGD block: -19.7%; ALDH1A1 block: inconclusive; CBFb RUNX1 block: 2.7%; KDM4E inh: inconclusive

What do the screens show for `CCOC(=O)c1ccc2c(c1)n(CC)c(C)[n+]2CC`?
ALDH1A1 block: 0.0%; CBFb RUNX1 block: 1.2%; KDM4E inh: -5.9%

What do the screens show for `CCNC(=S)NNC(=S)NCc1ccccc1`?
HttQ103 aggreg: 1.9%; HPGD block: 28.2µM*; ALDH1A1 block: -3.1%; CBFb RUNX1 block: inconclusive; KDM4E inh: 0.4%

Results for Cn1cnc(S(=O)(=O)Nc2ccc(OC(F)F)cc2)c1 ?
HTT cytoprotect: 6.1%[10 µM]; HttQ103 aggreg: 0.3%[9.22 µM]; CBFb RUNX1 block: 4.1%; KDM4E inh: -0.5%

Results for CC(C)(C)C(=O)NC1(C(F)(F)F)C(=O)Nc2c1c(=O)[nH]c(=O)n2Cc1ccco1 (centres undefined) ?
HTT cytoprotect: 2.2%; HttQ103 aggreg: 1.9%; HPGD block: 1.6%; ALDH1A1 block: 8.1%; CBFb RUNX1 block: 4.0%; KDM4E inh: -1.6%

How did C=CCCCCCCCCC(=O)O do in these assays?
HTT cytoprotect: inconclusive; HttQ103 aggreg: -17.7%; HPGD block: -8.5%; ALDH1A1 block: 1.8%; CBFb RUNX1 block: -9.9%

How did O=C(COc1ccccc1)NCC(=O)N/N=C/c1ccc(O)cc1O do in these assays?
HTT cytoprotect: inconclusive; HttQ103 aggreg: -31.4%[9.22 µM]; CBFb RUNX1 block: 6.2%; KDM4E inh: 14.1µM*

How did Cc1ccc(NC(=O)C(C)NC(=O)OCc2ccccc2)cc1C (centres undefined) do in these assays?
HTT cytoprotect: 2.5%[10 µM]; HttQ103 aggreg: -0.6%[9.22 µM]; ALDH1A1 block: -4.9%; CBFb RUNX1 block: 3.2%; KDM4E inh: -13.3%

Results for CCN(CC)S(=O)(=O)c1ccc(OCCNS(C)(=O)=O)cc1 ?
HTT cytoprotect: -46.9%; HttQ103 aggreg: -22.3%; ALDH1A1 block: 11.8%; CBFb RUNX1 block: 0.1%; KDM4E inh: 0.8%

How did Cc1noc(C)c1COC(=O)[C@H](C)NS(=O)(=O)c1ccc(Cl)c(Cl)c1 do in these assays?
HTT cytoprotect: -21.2%; HttQ103 aggreg: -10.2%; HPGD block: 4.3%; ALDH1A1 block: 4.7%; CBFb RUNX1 block: 5.5%; KDM4E inh: -0.3%

How did Cc1ccc(-n2cnc3sc(C)c(C)c3c2=O)cc1 do in these assays?
HTT cytoprotect: -37.1%; HttQ103 aggreg: 1.2%; ALDH1A1 block: 4.0%; CBFb RUNX1 block: 7.8%; KDM4E inh: 7.1%

What do the screens show for `COc1cc(/C=C(\NC(C)=O)C(=O)Nc2cccc(O)c2)ccc1OC(C)=O`?
HttQ103 aggreg: -14.5%; HPGD block: -12.9%; ALDH1A1 block: 0.0891µM*; CBFb RUNX1 block: 0.1%; KDM4E inh: -3.1%

How did O=C(O)c1ccncc1.O=C(O)c1ccncc1.[NH2-].[NH2-].[Pt] do in these assays?
HTT cytoprotect: -7.3%[10 µM]; HPGD block: -0.5%; ALDH1A1 block: 19.9%[13.5 µM]

What do the screens show for `COC(=O)c1c(O)cc(=O)n2c1CCCCC2`?
HTT cytoprotect: -22.2%; HttQ103 aggreg: -1.4%; ALDH1A1 block: 1.78µM*; CBFb RUNX1 block: -7.4%; KDM4E inh: -27.5%

Results for CC(C)Cc1nnc(NS(C)(=O)=O)s1 ?
HTT cytoprotect: -23.8%; HttQ103 aggreg: 2.2%; HPGD block: -19.3%; ALDH1A1 block: 25.1µM*; CBFb RUNX1 block: 1.2%; KDM4E inh: -0.7%

How did c1ccc2sc(N3CCOCC3)nc2c1 do in these assays?
HTT cytoprotect: -4.9%; HttQ103 aggreg: -3.4%; HPGD block: -8.4%; ALDH1A1 block: 15.1%; CBFb RUNX1 block: 3.9%; KDM4E inh: 8.3%

What do the screens show for `Cc1[nH]c(=O)[nH]c(=O)c1CSc1nnc(CCCCCNC(=O)OC(C)(C)C)o1`?
HTT cytoprotect: -15.2%[0.074 µM]; HttQ103 aggreg: 22.6%; HPGD block: 25.1µM*; ALDH1A1 block: 4.1%; CBFb RUNX1 block: 1.9%; KDM4E inh: -2.3%

What do the screens show for `Brc1ccc(-c2nnc3n2C2(CCCC2)Cc2ccccc2-3)o1`?
HTT cytoprotect: 7.3%[10 µM]; HttQ103 aggreg: -27.4%; HPGD block: -4.5%; ALDH1A1 block: 8.0%; CBFb RUNX1 block: -0.6%; KDM4E inh: -5.0%

What do the screens show for `CCCCN(c1ccccc1)c1ncnc2nc[nH]c12`?
HTT cytoprotect: -2.3%; HttQ103 aggreg: inconclusive; HPGD block: -11.0%; ALDH1A1 block: 11.2µM*; CBFb RUNX1 block: -4.7%; KDM4E inh: -6.7%

Results for CCCC1=NN2C(=N)/C(=C\c3ccc(SCc4ccco4)o3)C(=O)N=C2S1 ?
HTT cytoprotect: -8.7%; HttQ103 aggreg: -8.4%[1.84 µM]; HPGD block: 22.4µM*; ALDH1A1 block: 22.4µM*; KDM4E inh: inconclusive

Results for CN(C)c1ccnc2sc(C(N)=O)c(N)c12 ?
HTT cytoprotect: 25.9%; HttQ103 aggreg: 1.58µM*; HPGD block: -24.5%; ALDH1A1 block: inconclusive; CBFb RUNX1 block: 1.5%; KDM4E inh: inconclusive

Results for Cc1cccc(NC(=O)c2ccc(COc3ccc4ccccc4c3)o2)n1 ?
HTT cytoprotect: -1.1%[10 µM]; HttQ103 aggreg: -2.2%[9.22 µM]; ALDH1A1 block: -8.2%; CBFb RUNX1 block: 13.1%; KDM4E inh: inconclusive

Results for O=C(c1ccc(Cl)nc1)N1CCc2ccccc2C1 ?
HTT cytoprotect: 5.9%[10 µM]; HttQ103 aggreg: -13.7%; HPGD block: 7.94µM*; ALDH1A1 block: -1.2%; CBFb RUNX1 block: -2.2%; KDM4E inh: 0.7%

How did CCn1c(C)cc(C=C2C(=O)c3ccccc3C2=O)c1C do in these assays?
HTT cytoprotect: 13.0%[10 µM]; HttQ103 aggreg: -10.5%[9.22 µM]; ALDH1A1 block: 11.2µM*; CBFb RUNX1 block: -8.4%; KDM4E inh: inconclusive

High-throughput results as filed in PubChem.
